Screens deposited in PubChem BioAssay by National Center for Advancing Translational Sciences (NCATS).
Shown are actives, neighbours in structure and some others; about 19% of the full set was active somewhere.
IL1B secr inh = inflammasome signaling inhibition, IL-1 beta readout; activity change, % at 57.5 µM; THP-1 LPS/ATP IL-1B secretion, AlphaLISA, 16 h; active compounds read low; 360,000 tested, 4.7% active; in the data active means activity change below about -50%; inconclusive means mostly about -30% to -49%
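Secreted IL-1B measured by AlphaLISA bead assay after 16 h compound exposure of THP-1 cells; compounds (final up to 57.5 uM) added 1 h before LPS (250 ng/mL) and ATP (1.25 mM) stimulation; lower signal means less secretion.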
TDP1 cell noCPT = qHTS for Inhibitors of human tyrosyl-DNA phosphodiesterase 1 (TDP1): qHTS in cells in absence of CPT; DT40 Tdp1-/- hTDP1 cells, no CPT, ATP luminescence, 48 h; Potency, µM (top dose mostly 46.2 µM), usual class: inhibitors; 420,000 tested, 15% active; further: nearly all actives have a fitted effect of over 55% in size
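Growth of hTDP1-complemented DT40 Tdp1-knockout cells is measured by ATP luminescence after at least 48 hr compound exposure at 37 °C, with DMSO substituting for the 20 nM CPT used in the parallel screen.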
TDP1 cell CPT = DT40-hTDP1 cell growth loss with CPT | 420,000 tested, 12% active | chicken DT40 Tdp1-/-;hTDP1 cells + 20 nM CPT, ATP luminescence, 48 h | Potency, µM (series often up to 46.2 µM), actives largely listed as inhibitors; further: nearly all actives have a fitted effect of over 55% in size
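Cell growth measured by CellTiter-Glo luminescence after a minimum 48 h, 37 C compound exposure with 20 nM CPT in Tdp1-knockout DT40 cells stably expressing hTDP1, seeded 400/well; qHTS titration format.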
SW480 rerep = inducers of DNA re-replication in SW480 colon cancer cells; 340,000 tested, 1.8% active; SW480 DNA re-replication, Hoechst DNA content imaging, 48 h; Potency, µM (titrated, usually from 46.1 µM), most hits filed as activators; further: nearly all actives have a fitted effect of over 55% in size
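Image-based DNA-content assay: after two days of treatment, nuclei were labelled with the DNA dye Hoechst and imaged, and hits were compounds raising the count of nuclei showing high fluorescence intensity.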
BCR signal inh = chronic active BCR signaling inhibition | Potency, µM (top dose mostly 46.1 µM), hits mostly inhibitors | AID 493014 | 340,000 tested, 0.05% active | ABC-DLBCL IkBa-CBG/CBR reporter, luminescence ratio, 4 h; active means well fitted inhibition curve with a large enough effect in the signal ratio, with a control signal flat, not every such curve was filed as active; inconclusive means small, poorly fitted or top-dose-only effect, or effect the other way, or a change in a side signal; the % refers to the signal ratio
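Doxycycline induced both beetle luciferases in TMD8 lymphoma cells; IKK-driven degradation limits the IkappaBalpha-fused green signal, while red luminescence normalises for cell number and nonspecific effects. Compounds tested up to 46 uM, 4 hrs.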
MCF10A rerep = inducers of DNA re-replication in MCF 10A breast cells; AID 624296; MCF 10A DNA re-replication, Hoechst nuclear intensity, 48 h; 350,000 tested, 2.9% active; Potency, µM (doses to about 46.1 µM), actives largely listed as activators; further: nearly all actives have a fitted effect of over 50% in size
Each line names hits and unclear results; the compound was inactive in the other large screens. Unless noted, the call rests on the fitted dose curve; in most records, active means well fitted curve in the direction sought with a large enough effect; inconclusive means small, poorly fitted or top-dose-only effect, or another doubt; inactive means no such curve, though single readings can be large; an effect the other way counts as inactive or inconclusive.

COc1ccc(CCn2c(C)cc3c(c2=O)C(c2ccc4c(c2)OCO4)C(C#N)=C(N)O3)cc1OC (stereo unspecified)	IL1B secr inh inconclusive, TDP1 cell noCPT 21µM, TDP1 cell CPT 13µM
COc1ccc(S(=O)(=O)NN(C)C)cc1N(C)S(=O)(=O)c1ccc(Cl)cc1	none
Cc1ccc(Nc2nc(N)nc(CN3CCN(C)CC3)n2)cc1C	none (no result: IL1B secr inh, TDP1 cell noCPT, TDP1 cell CPT, SW480 rerep, MCF10A rerep)
CCOc1ccc(/C=C/c2nc(C#N)c(NCCCOC)o2)cc1	TDP1 cell noCPT 1.5µM, TDP1 cell CPT 2.3µM, SW480 rerep 2.1µM, MCF10A rerep 3.7µM
O=C(O)c1cccc(NS(=O)(=O)c2cc(S(=O)(=O)c3ccc(Cl)cc3)ccc2Cl)c1	none
Cc1cc(C)c2[nH]c(O)c(N=NC(=S)NCC3CCCO3)c2c1 (stereo unspecified)	TDP1 cell noCPT 6.51µM, TDP1 cell CPT 6.51µM
COc1ccc2c(c1)[C@H]1[C@H](CO2)[C@H](c2ccccc2)[C@]2(C)C(=O)Nc3cc(OC)c(OC)cc3C(=O)N12	TDP1 cell noCPT 21µM, TDP1 cell CPT inconclusive, SW480 rerep inconclusive, MCF10A rerep inconclusive
CCn1c(C)nc2c(C)[n+](CC(=O)c3ccc(Br)cc3)ccc21	BCR signal inh inconclusive
Cc1nc(N2CCN(c3ccccn3)CC2)c2c(C)c(C(=O)Nc3ccccc3F)sc2n1	TDP1 cell noCPT 16µM, TDP1 cell CPT inconclusive
Cc1cc(=O)[nH]c(N/N=C/c2ccc(OC(=O)c3cccnc3)cc2)n1	none
O=C(Nc1ccc(Nc2ccccc2)cc1)c1ccc(Cl)cc1[N+](=O)[O-]	TDP1 cell noCPT 16.4µM, TDP1 cell CPT 5.8µM (no result: BCR signal inh)
CCC1CN(C(=O)N2CCC(C(=O)NCc3ccccc3F)CC2)c2ccccc2O1 (stereo unspecified)	TDP1 cell noCPT 15µM, TDP1 cell CPT inconclusive (no result: IL1B secr inh, SW480 rerep, BCR signal inh, MCF10A rerep)
Cc1ccc(S(=O)(=O)NCc2ccccc2)cc1C(=O)N1CCCCCCC1	TDP1 cell noCPT inconclusive, SW480 rerep inconclusive
COc1cc(OC)c2c(-c3ccccc3)cc(=O)oc2c1C(CCN1CCCCC1)c1ccc2c(c1)OCO2 (stereo unspecified)	TDP1 cell noCPT 7.3µM, TDP1 cell CPT 9.2µM
CN[C@@H]1[C@@H](O[C@H]2O[C@H](CO)[C@@H](N)[C@H](O)[C@H]2O)O[C@H]2C[C@@H](N)[C@@H](O[C@H]3[C@H](O)[C@@H](O)[C@H](N)C[C@@H]3N)O[C@@H]2[C@@H]1O	none (no result: IL1B secr inh, SW480 rerep, BCR signal inh, MCF10A rerep)
COc1ccccc1CNC(=O)CCS(=O)(=O)c1ccc2c(c1)CCN2C(C)=O	none
CCN(C1CCCCC1)S(=O)(=O)CCNC(=O)c1ccc2c(c1)OCO2	TDP1 cell noCPT inconclusive, TDP1 cell CPT 23.1µM
O=C(C1CCCO1)N1CCN(c2c3c(nc4cc(-c5ccc(F)cc5)nn24)CCC3)CC1 (stereo unspecified)	TDP1 cell noCPT 16µM, TDP1 cell CPT inconclusive
Cc1cc(C(=O)Nc2ccc(Nc3ccccc3)cc2)ccc1[N+](=O)[O-]	IL1B secr inh -64.9, TDP1 cell noCPT 4.61µM, TDP1 cell CPT 3.26µM, MCF10A rerep inconclusive
COc1cccc(-c2nn3c(-c4ccco4)nnc3s2)c1	TDP1 cell noCPT inconclusive
COc1ccc(-c2nc(N)ncc2-c2csc(C)n2)c(O)c1OC	none
Oc1ccc(C=Nc2cccc3ccccc23)c(O)c1	TDP1 cell CPT inconclusive, SW480 rerep inconclusive, BCR signal inh inconclusive, MCF10A rerep inconclusive
CCCCCn1c(N2CCC(Cc3ccccc3)CC2)nc2c1c(=O)[nH]c(=O)n2C	IL1B secr inh -87, TDP1 cell noCPT inconclusive, TDP1 cell CPT 7.3µM, MCF10A rerep inconclusive (no result: BCR signal inh)
Cc1ccc(S(=O)(=O)/N=C(\CN2CCOCC2)N2CCCC2)cc1	none
CCOC(=O)[C@H]1[C@H]2COc3ccc(OC)cc3[C@@H]2N2C(=O)c3cc(C)ccc3NC(=O)[C@@]12C	none
CN(C(=O)OC(C)(C)C)c1ccc(-c2nc3ccccc3s2)cc1	none (no result: IL1B secr inh, TDP1 cell noCPT, TDP1 cell CPT, BCR signal inh)
c1ccc2c(NC3CCNCC3)nc(-c3ccoc3)nc2c1	none (no result: IL1B secr inh, SW480 rerep, BCR signal inh, MCF10A rerep)
CN(C)CCC(=O)c1ccc2c(c1)OCO2	TDP1 cell noCPT 3.7µM, TDP1 cell CPT 3.7µM, SW480 rerep inconclusive, BCR signal inh inconclusive, MCF10A rerep 7.3µM
CCCCc1ccc(Nc2nc(CCC)cc(=O)[nH]2)cc1	IL1B secr inh -104.7, TDP1 cell noCPT 16.4µM, TDP1 cell CPT inconclusive, SW480 rerep inconclusive, BCR signal inh inconclusive, MCF10A rerep 5.8µM
CN(c1ccccc1)S(=O)(=O)c1cccc(NC(=O)COc2ccccc2)c1	TDP1 cell noCPT inconclusive, TDP1 cell CPT inconclusive, BCR signal inh inconclusive
COc1ccc(OC)c(NC(=O)Nc2nc(C(N)CCc3ccccc3)cs2)c1 (stereo unspecified)	TDP1 cell noCPT 9.2µM, TDP1 cell CPT 7.3µM (no result: IL1B secr inh, SW480 rerep, BCR signal inh, MCF10A rerep)
COc1ccc(OC)c(NC(=O)c2ccc3c(Cl)c4c(nc3c2)CCCC4)c1	none (no result: IL1B secr inh, SW480 rerep, BCR signal inh, MCF10A rerep)
CC(C)(C)CC(C)(C)NC(=O)/C=C/C(=O)O	none
Cc1ccccc1OCC(=O)Nc1ccccc1N1CCCCC1	TDP1 cell noCPT 20.6µM, TDP1 cell CPT inconclusive, SW480 rerep inconclusive, MCF10A rerep inconclusive
CC(C)COc1ccc(C(=O)CCN2CCCCC2)cc1	TDP1 cell noCPT 2.91µM, TDP1 cell CPT 5.17µM, SW480 rerep inconclusive, BCR signal inh inconclusive, MCF10A rerep 11.6µM
